Active and inactive are the calls of the source. The rule behind the calls is not given here.
molecular target: Pantothenate synthetase (Mycobacterium tuberculosis (strain ATCC 25618 / H37Rv)) (UniProt P9WIL5); experiment: Recombinant Mtb pantothenate synthetase (PanC) inhibitors, coupled enzyme, confirmatory (AID 375); conditions: coupled enzyme assay; at 10 µM, stronger effect = higher value;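 note: 0% = full reaction with vehicle and 100% = no enzyme background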
Sequence (P9WIL5 whole entry, looked up): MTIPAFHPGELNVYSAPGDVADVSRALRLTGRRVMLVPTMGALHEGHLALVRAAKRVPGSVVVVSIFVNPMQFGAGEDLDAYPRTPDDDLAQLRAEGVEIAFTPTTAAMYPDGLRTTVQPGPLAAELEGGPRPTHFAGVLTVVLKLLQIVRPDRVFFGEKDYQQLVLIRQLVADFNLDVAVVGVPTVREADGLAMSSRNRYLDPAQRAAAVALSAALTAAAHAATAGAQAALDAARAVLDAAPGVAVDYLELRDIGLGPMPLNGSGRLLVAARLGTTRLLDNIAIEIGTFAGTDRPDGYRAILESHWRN

Row | SMILES | inhibition
1 | Cc1ccc(N=C2NC(=O)CS2)c(C)c1 | 0% (inactive)
2 | S=C(c1ccc(-c2cc(Cl)ccc2Cl)o1)N1CCOCC1 | 0% (inactive)
3 | CC1CCCC(C)N1C(=O)COC(=O)c1ccc[nH]c1=O (centres undefined) | 0% (inactive)
4 | CCOCCCn1c(=NC(C)=O)c(C(=O)OCC)cc2c(=O)n3ccccc3nc21 | 0% (inactive)
5 | COc1ccccc1OCCn1c(=O)sc2ccccc21 | 0% (inactive)
6 | Cc1cc(C)c(C(=O)Nc2ccc(S(=O)(=O)Nc3onc(C)c3C)cc2)c(C)c1 | 8% (inactive)
7 | COc1ccc(CCNC(=O)c2cnc3scc(C)n3c2=O)cc1OC | 0% (inactive)
8 | Cc1csc(NC(=O)CCS(=O)(=O)c2ccc(Br)cc2)n1 | 2% (inactive)
9 | C=CCc1ccccc1OCC(O)CN1CCN(Cc2ccc3c(c2)OCO3)CC1 (centres undefined) | 5% (inactive)
10 | CCOc1cc(C(=O)Nc2ccon2)cc(OCC)c1OCC | 8% (inactive)
11 | CC1=C(C(=O)N2CCCCC2)C2(CCC(C)CC2)OC1=O (centres undefined) | 12% (inactive)
12 | CCNC(=O)N1c2ccc(OCC)cc2C(C)=CC1(C)C | 0% (inactive)
13 | COc1ccc(C2(CN(C(C)=O)C(C)=O)CCCC2)cc1OC | 2% (inactive)
14 | N#Cc1ccc(-c2csc(NC(=O)C3CC3)n2)cc1 | 0% (inactive)
15 | Cc1nnc2ccc(N3CCC4(CC3)OCCO4)nn12 | 0% (inactive)
16 | Cc1csc(SCCn2c(N3CCCC3)nc3c2c(=O)[nH]c(=O)n3C)n1 | 0% (inactive)
17 | O=C(Nc1ccccc1)N(CCN1CCOCC1)Cc1ccccc1F | 0% (inactive)
18 | C/C(N)=C(\C#N)C(=O)NCCc1ccccn1 | 0% (inactive)
19 | CCn1c(=O)n(CC(=O)Nc2cc(OC)ccc2OC)c(=O)c2ccccc21 | 10% (inactive)
20 | COc1cccc(-c2nnc3sc(C4CCCCC4)nn23)c1 | 4% (inactive)

Row | SMILES | inhibition
21 | COC(=O)CS(=O)(=O)c1nnc([C@H](Cc2ccccc2)NC(=O)OC(C)(C)C)o1 | 1% (inactive)
22 | CN(C(=O)Cn1c(=O)n(CCCCC(=O)NC2CCCC2)c(=O)c2ccccc21)C1CCCCC1 | 0% (inactive)
23 | CCOCCn1c(CN2CCN(c3cccc(Cl)c3)CC2)nc2c1c(=O)n(C)c(=O)n2C | 4% (inactive)
24 | COc1ccc(NS(=O)(=O)c2ccc(NC(C)=O)cc2)cc1OC | 0% (inactive)
25 | Brc1ccc(C2=Nn3c(nnc3-c3ccncc3)SC2)cc1 | 0% (inactive)
26 | Cn1cnc(S(=O)(=O)Nc2ccc(C(F)(F)F)cc2)c1 | 0% (inactive)
27 | CC1(C)CC(=O)C(C=NCc2ccc3c(c2)OCO3)=C(O)C1 | 5% (inactive)
28 | CCCC(=O)O[C@]1(C(=O)COC(C)=O)CC[C@H]2[C@@H]3C[C@H](F)C4=CC(=O)C=C[C@]4(C)[C@@]3(F)[C@@H](O)C[C@@]21C | 0% (inactive)
29 | CCN(C(=O)c1cc2cc3ccc(C)cc3nc2o1)c1ccc(OC)cc1 | 6% (inactive)
30 | O=C(c1cnn2c1NC(c1ccco1)CC2C(F)(F)F)N1CCN(c2cccc(Cl)c2)CC1 (centres undefined) | 4% (inactive)
31 | Cc1cc(C)c2c(N)c(C(=O)N3CCN(c4ncccn4)CC3)sc2n1 | 3% (inactive)
32 | CC1C(=O)C(C)C(c2cccs2)NC1c1cccs1 (centres undefined) | 0% (inactive)
33 | COc1ccc2c(c1)C(=O)N(c1ccccc1OC)C(=O)C2 | 0% (inactive)
34 | Cc1ccc(S(=O)(=O)N2CCN(C(=O)CN3C(=O)NC4(CCOc5ccccc54)C3=O)CC2)cc1 (centres undefined) | 2% (inactive)
35 | Cc1cc(Br)ccc1NC(=O)CCN1C(=O)c2ccncc2C1=O | 0% (inactive)
36 | O=C1NCCCc2c1no[n+]2[O-] | 18% (inactive)
37 | CC(=O)Nc1ccc(S(=O)(=O)N2CCC(c3nc4ccccc4[nH]3)CC2)cc1 | 0% (inactive)
38 | O=C(NCc1ccccn1)c1cc(-n2cnnc2)ccc1Cl | 0% (inactive)
39 | CCc1ccc(C(=O)NC2CCCCC2)s1 | 0% (inactive)

Reference: PubChem BioAssay
